High-throughput results (PubChem BioAssay)
The list is not random: actives were taken first. Their share in the collection is about 1.7%.
Y pestis TopoI – Yersinia pestis topoisomerase I inhibitors, primary screen, biochemical, cleavage product accumulation, plate reader, single point. activity, % at 10 µM. AID 504884, 2011. DNA topoisomerase I (Yersinia pestis CO92). actives 0.064% (n = 360,000). Y. pestis Topo-I cleavage product accumulation; in the data active = activity above about 50%, passing the limit was not always enough
PrPC TRFRET – inhibitors of human cell surface prion protein PrPC, primary screen, cell-based, TR-FRET | Major prion protein (Homo sapiens), P04156 | TR-FRET read-out | inhibition, % at 13.8 µM | actives 0.43% (n = 370,000) | AID 720596, 2013; in the data active = inhibition above about 24%; also: 0% = median of the test wells and 100% = reference compound wells
BJeLR lethal – MLPCN primary cell-based screen for lethality selective to Ras in HRASV12 cells; BJeLR (HRASV12) viability, CellTiter-Glo ATP luminescence, 48 h; inhibition, % (no concentration beside the values); actives 0.17% (n = 300,000); AID 1554, 2009; in the data active = inhibition above about 50%
PfHsp40 rescue – rescue of yeast from PfHsp40 toxicity, primary screen, S. cerevisiae, ATP luminescence; growth rescue, % at 12.5 µM; actives 0.68% (n = 340,000); S. cerevisiae expressing PfHsp40, growth rescue; AID 504582, 2011; in the data active = growth rescue above about 28%, passing the limit was not always enough;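 also: yeast W303a lacking pdr1 and pdr3 grown in galactose medium; growth measured after three days at 30 °C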
PrP UTR inh – inhibition of PrP 5' UTR reporter expression. AID 488862, 2010. inhibition, % (test concentration not listed). actives 0.35% (n = 340,000). cell-based PrP 5' UTR mRNA reporter, plate reader; in the data active = inhibition above about 52%; also: 0 = median of the neutral control wells
SSB-PriA inh – inhibitors of Klebsiella pneumoniae PriA binding to SSB C-terminal tail, primary screen, biochemical, AlphaScreen; PriA–SSB C-terminal tail interaction (Klebsiella pneumoniae); AlphaScreen SSBct-PriA binding, biotinylated peptide; inhibition, % at 33 µM; actives 0.6% (n = 430,000); in the data active = inhibition mostly above about 37%, no sharp cut-off; inactive = mostly below about 20%;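 also: plate controls were negative control peptide for no effect and reference peptide for full effect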
* marks the source's active call; other numbers are inactive results; i = inactive; x = no result shown; ! = not confirmed by another sample.

SMILES | Y pestis TopoI | PrPC TRFRET | BJeLR lethal | PfHsp40 rescue | PrP UTR inh | SSB-PriA inh
C=CCn1c(SCC(=O)NCC2CCCO2)nc2sc3c(c2c1=O)CCCCC3 (stereo not drawn) | x | x | x | x | x | -9
COc1ccc(CSCCNC(=S)Nc2ccccc2)cc1Cl | 16 | -3 | -7 | 45* | -25 | -14
COc1cccc(C(=O)Nc2ccc(Cl)cc2C(=O)c2ccccc2)c1 | x | x | x | x | x | 1
NC(=O)c1ccccc1OCC#CCNC(=O)C1CC=CCC1 (stereo not drawn) | x | x | x | x | x | 3
COc1ccc(CCC(=O)NCCSc2ncc(-c3ccc(OC)cc3)[nH]2)cc1 | x | x | x | x | x | 38*
Cc1ccnc2c(=O)cc[nH]c12 | x | x | x | x | x | 104*
O=C(Nc1ccc(F)c(Cl)c1)C(=O)N1CCC2(CC1)OCCN2S(=O)(=O)c1cccs1 | x | x | x | x | x | 9
COc1ccc(NC(=S)NCCC(c2ccccc2)c2ccccc2)c(OC)c1 | 25 | 9 | 14 | 39* | 0 | 23
O=C(c1cc2ccccc2o1)N1CCN(S(=O)(=O)/C=C/c2ccccc2)CC1 | 37 | 0 | 0 | 3 | -20 | 1
Cn1cc(S(=O)(=O)N(Cc2ccoc2)Cc2cccs2)cn1 | x | x | x | x | x | -6
O=C(ON=C(c1ccccc1)c1ccncc1)c1ccccc1[N+](=O)[O-] | x | x | x | x | x | 11
Cc1ccccc1-n1c(SCC(=O)Nc2ccc3c(c2)OCO3)nnc1-c1ccccn1 | 1 | 5 | -1 | 1 | 0 | 42*
COc1ccc(Nc2nc3ccc(OC)cc3s2)cc1 | -12 | 4 | 1 | 8 | -48 | 38*!
CN(C)CCN(C(=O)c1ccc(S(=O)(=O)N(C)c2ccccc2)cc1)c1nc2cc3c(cc2s1)OCO3 | 4 | 2 | 2 | 2 | -17 | 36*
CC(C)NC(=O)CSc1nc(Cc2ccccc2)nc2ccccc12 | 0 | 13 | -1 | 0 | -14 | -9
CCCOc1ccc(N)cc1N | -39 | -2 | 6 | 0 | -18 | 52*
COc1ccccc1-c1nnc(NC(=O)c2ccc(Br)s2)o1 | x | x | x | x | x | -4
O=C(Nc1ccccc1[N+](=O)[O-])C(=O)N1CCN(c2ccccc2F)CC1 | x | x | x | x | x | 36*
COc1cc(OC)c(NC(=O)CS(=O)(=O)c2ccc(Cl)s2)cc1Cl | x | x | x | x | x | 0
O=C(CSc1n[nH]c(-c2ccccn2)n1)Nc1cccc(Cl)c1Cl | x | x | x | x | x | 38
Cc1cc([N+](=O)[O-])nn1Cc1ccc(C(=O)NN=Cc2ccc(O)cc2O)cc1 | x | x | x | x | x | 3
C=CCN(c1ccccc1)S(=O)(=O)c1cccc(C(=O)NNC(=O)c2ccccc2O)c1 | -2 | 7 | -4 | 92* | -23 | 6
Cc1[nH]c2ccccc2c1C(=O)COC(=O)c1ccc([N+](=O)[O-])s1 | -10 | -2 | 1 | -2 | -41 | 45*
Cc1cc2nc3ccc(=[N+](C)C)cc-3sc2cc1N | 419* | x | 57* | 0 | -22 | 83*
Cc1cc(Cl)ccc1OCC(=O)Nc1ccccc1N1CCOCC1 | 53* | 5 | 3 | -1 | -2 | -14
SMILES | Y pestis TopoI | PrPC TRFRET | BJeLR lethal | PfHsp40 rescue | PrP UTR inh | SSB-PriA inh
CCN(CC)S(=O)(=O)c1ccc(C(=O)Nc2nc3c(s2)Cc2ccccc2-3)cc1 | x | x | x | x | x | -9
C=CC(=O)Nc1ccc(N(C)c2ccnc(Nc3ccc(N4CCN(C)CC4)cc3)n2)cc1 | -22 | -2 | x | 0 | 46 | 44*
COCc1cc(C)nc(SCc2ccc(Br)cc2)c1C#N | 50* | 0 | -8 | 1 | -17 | -24
N=C(N)c1ccc(Cl)cc1 | 9 | -1 | -16 | 0 | -20 | -9
Cn1nc(CNC(=O)c2ccc(OC(F)(F)F)cc2)c2c1CCCC2 | x | x | x | x | x | -18
O=C(CCOc1ccccc1)Nc1nc(-c2ccc3c(c2)CCCC3)cs1 | x | x | x | x | x | 8
O=C(NC1CCCCCCC1)c1cnccn1 | 4 | -3 | -5 | 0 | -13 | -21
COc1cc(CCN2C(=O)c3cccc4cccc(c34)C2=O)c(S(=O)(=O)NCc2cccnc2)cc1OC | x | x | x | x | x | -9
Cc1ccccc1OCC(=O)NCc1ccsc1 | x | x | x | x | x | 0
N#Cc1nc(-c2ccc(Cl)cc2)oc1N1CCCCCC1 | x | x | x | x | x | 59*
Cc1ccc(NC(=O)[C@H](Cc2c[nH]c3ccccc23)NC(=O)[C@@H]2Cc3ccccc3CN2)c(C)c1 | 2 | -5 | 65* | 2 | -38 | 25
Cc1ccc(C)c2sc(N(CCCn3ccnc3)C(=O)Cc3ccc(F)cc3)nc12 | x | x | x | x | x | 33*
CCCCNc1c(-c2ccc(SC3CCCCC3)c(OC)c2)nc2ccc(C)cn12 | 19 | 4 | x | 174* | -11 | 21
O=C(c1cccs1)N1CCN(S(=O)(=O)c2cc3c4c(c2)CCN4C(=O)CC3)CC1 | x | x | x | x | x | -9
O=C(CN1C(=O)C2CCCN2c2ncc(Cl)cc21)NCc1ccc2c(c1)OCO2 (stereo not drawn) | 20 | 2 | x | 2 | -21 | -2
COC(=O)c1ccc(NC(C)=CC(=O)c2ccc(C)o2)cc1 | x | x | x | x | x | 0
CCOC(=O)c1c(/N=C/c2c(O)n(-c3ccc(F)cc3)c(=S)[nH]c2=O)sc2c1CCCC2 | 5 | 1 | 15 | 41* | -12 | x
COc1ccccc1-c1cc2nc(C)cc(N3CCN(C/C=C/c4ccccc4)CC3)n2n1 | x | x | x | x | x | 27
CC1(C)C(=O)NCCN1C(=O)c1ccc(C(=O)c2ccccc2)cc1 | x | x | x | x | x | -7
COC(=O)Cn1c(=NC(=O)c2ccc(F)cc2)sc2cc(OC)ccc21 | x | x | x | x | x | -9
C[C@]12C(=O)N(c3ccccc3)C(=O)N1[C@H]1c3ccccc3OC[C@@H]1[C@H]2c1ccccc1 | 6 | 8 | x | 98* | -21 | -7
CCOc1ccc(OCC(=O)Nc2cccc(S(=O)(=O)NC3=NCCC3)c2)cc1 | 1 | 11 | x | -1 | 0 | 0
CN1c2ccccc2C(C)(C)C12C=Cc1cc(O)ccc1O2 (stereo not drawn) | 1 | 5 | -1 | 4 | -16 | 39*
O=C(O)c1cc(-n2cccc2)ccn1 | x | x | x | x | x | 95*
Cc1cc(NC(=O)CCn2c(=O)oc3ccc(Cl)cc32)no1 | x | x | x | x | x | -15
SMILES | Y pestis TopoI | PrPC TRFRET | BJeLR lethal | PfHsp40 rescue | PrP UTR inh | SSB-PriA inh
CC(C)(Oc1ccc(Cl)cc1)C(=O)NCCC(O)c1cccs1 (stereo not drawn) | x | x | x | x | x | -11
Cc1cc(N2C(=O)C(O)=C(C(=O)c3cc4ccccc4o3)C2c2cccc(Br)c2)no1 (stereo not drawn) | 78* | 13 | 7 | 3 | -7 | 6
O=C(Nc1ccc2c(c1)CCC2)c1cc2ccccc2o1 | 10 | 2 | -3 | 132* | -137 | -15
Nc1nc(SCc2cc(=O)[nH][nH]2)nc2sc3c(c12)CCCC3 | x | x | x | x | x | 30
COc1ccc(S(=O)(=O)N(CCc2ccccc2)CC(N)=O)cc1 | 3 | 4 | 4 | 104* | -26 | -9
Cc1ccc(S(=O)(=O)N(Cc2cccc(C(F)(F)F)c2)C(=O)N2CCN(C)CC2)cc1 | -11 | -4 | 1 | 52* | -27 | 2
O=C(NC(=S)Nc1ccc(CN2CCOCC2)cc1)c1ccco1 | 6 | 7 | -8 | -1 | -35 | -1
